# Calls of active or inactive are those of the source. The calls were made as follows: active = hit-call score of the fitted dose curve at least 0.9, where 1 is the maximum; inactive = score below 0.9.
# Read-out: Ezrin (EZR), EZR (gene 7430)
# Assay: LTEA_HepaRG_EZR: Life Technologies and Expression Analysis (LTEA) Assay for Ezrin (EZR) using HepaRG (AID 2283491)
# Conditions: mRNA level, 48 h; actives raise or lower the signal
# Description: It is a marker of Cellular remodeling.Data from the assay component LTEA_HepaRG_EZR was analyzed into 1 endpoint. This assay endpoint, LTEA_HepaRG_EZR, was analyzed with bidirectional fitting relative to DMSO as the negative control and baseline of activity. Using a type of inducible reporter, measures of mRNA induction for gain or loss-of-signal activity can be used to understand regulation of transcription factor activity. To generalize the intended target to other relatable targets, this assay endpoint is annotated to the membrane protein intended target family, where the subfamily is Cellular remodeling.
# A total of 1060 chemcials from the ToxCast library were tested in eight-point concentration-response experiments. Cell culture and cytotoxicity assays were conducted at Thermo Fisher Scientific's Custom Services facility (Madison, WI). A single lot of human HepaRG cells (Thermo Fisher Scientific, Frederick, MD) was used for the cell culture experiments. 96-well format collagen type I coated plates of human HepaRG cells were prepared using established methods. Briefly, cryopreserved HepaRG cells were thawed, plated at a density of approximately 100,000 cells/well in HepaRG Thaw, Plate, and General Purpose media (HPRG770, Thermo Fisher Scientific), and incubated for 48 hours. 0.5% DMSO was selected as vehicle control to balance the requisite need of DMSO in HepaRG cultures to maintain differentiation (for example, baseline metabolism, proportions of hepatocytes vs. cholangiocytes), while enabling further hepatic receptor pathway activation (for example, PXR and CAR) in response to chemical exposure. 48 hours after plating, the culture medium was replaced with HepaRG Serum-Free Incudtion Media. Cells were exposed to each test chemical in duplicate and maintained in CO2 incubators for another 48 hours. Chemical plates were thawed to room temperature and 200x concentrations of treatment groups were prepared. 8-point conentration-reponse curves were made with the highest exposure at 100 uM, followed by half-log dilutions, all in 0.5% DMSO. Each test plate contained variouse controls, induction positive controls (1mM phenobarbital), cytotoxicity positive controls ([…] aflatoxin B1), vehicle controls (0.5% DMSO), and total lysis controls (0.5% DMSO). Cell morphology images were taken using an Essen IncuCyte FLR automated microscope, with six 96-well plates imaged in about 24 minutes. Images were captured and exported and JPEG files. Spent culture media was transfered to black-well plates for the LDH assay, and remaining media was sorted at -80 C for later use. Cells were treated with RLT buffer and frozen until shipped for gene expression analysis. Total RNA was isolated from the cell suspension in 75 uL of Buffer RLT (Qiagen, Germantown, MD 20874) by Quintiles/Expression Analysis (Durham, NC) using a custom isolation procedure. Total RNA from each plate well was transferred to a preamplification plate. Fluidigm's 96.96 Dynamic ArrayTM (Fluidigm, Amsterdam, the Netherlands) technology was used for gene expression analyses by quantitative reverse transcription polymerase chain reaction (qRT-PCR, performed by Quintiles/Expression Analysis, Durham, NC)89. Standard TaqManTM Assays (Applied Biosystems/ThermoFisher Scientific, Foster City, CA) were used to assess the expression of 93 genes selected based on their selectivity and sensitivity to important hepatic receptors known to be modulated by environmental chemicals; importance in human hepatocyte functionality; and hepatotoxicity. Three "housekeeping" endogenous control genes were also included and used for normalization: actin beta (ACTB), Glyceraldehyde 3 phosphate dehydrogenase (GAPDH) and RNA Polymerase II Subunit A (POLR2A). qRT-PCR was conducted according to the manufacturer's protocol.
row,SMILES,outcome
1,O=C(O)c1cccc(C[C@@H]2COc3ccc(OCc4nc5cc(F)ccc5s4)cc3[C@@H]2O)c1,inactive
2,NC(N)=O,inactive
3,C[C@]12C=CC(=O)C=C1CC[C@H]1[C@@H]3C[C@@H](O)[C@](O)(C(=O)CO)[C@@]3(C)C[C@H](O)[C@@]12F,inactive
4,c1ccc2cc3ccccc3cc2c1,inactive
5,C=CN1CCCC1=O,inactive
6,Cc1nc(-c2ccccn2)ncc1C(=O)Nn1cc(C)c2cc(F)ccc21,inactive
7,CCCCCCCC1CCC(=O)O1 (stereo not given),inactive
8,COCc1nnc(-c2ccc[n+]([O-])c2)n1-c1c(Cl)c(Cl)cc2[nH]c(=O)c(=O)[nH]c12,inactive
9,c1ccc(C(O[C@@H]2CCCN(CCc3ccc4c(c3)OCO4)C2)c2ccccc2)cc1,inactive
10,OC[C@H]1O[C@@](CO)(O[C@H]2O[C@H](CO)[C@@H](O)[C@H](O)[C@H]2O)[C@@H](O)[C@@H]1O,inactive
11,OC[C@H]1O[C@@H]2O[C@H]3[C@H](O)[C@@H](O)[C@@H](O[C@H]4[C@H](O)[C@@H](O)[C@@H](O[C@H]5[C@H](O)[C@@H](O)[C@@H](O[C@H]6[C@H](O)[C@@H](O)[C@@H](O[C@H]7[C@H](O)[C@@H](O)[C@@H](O[C@H]1[C@H](O)[C@H]2O)O[C@@H]7CO)O[C@@H]6CO)O[C@@H]5CO)O[C@@H]4CO)O[C@@H]3CO,inactive
12,CCn1nc(C)c2c1C(=O)NCC(c1ccc(O)cc1)=N2,inactive
13,CCCc1ccccc1,inactive
14,NC(=O)NN=Cc1ccc([N+](=O)[O-])o1,inactive
15,O=C(NO)C1(NS(=O)(=O)c2ccc(Oc3ccc(F)cc3)cc2)CCOCC1,inactive
16,OC(CCl)CCl,inactive
17,Cc1nccn1-c1ccc(Sc2cccc(C3(C(N)=O)CCOCC3)c2)cc1,inactive
18,O=C1CN(N=Cc2ccc([N+](=O)[O-])o2)C(=O)N1,inactive
19,Cn1cc[nH]c1=S,inactive
20,CCCCN1C(=O)[C@@H]([C@H](O)C2CCCCC2)NC(=O)C12CCN(Cc1ccc(Oc3ccc(C(=O)O)cc3)cc1)CC2,inactive

row,SMILES,outcome
1,CC1(C)C(=O)N(Cl)C(=O)N1Cl,inactive
2,CCCCCCCCN(C)C,inactive
3,OCc1ccccc1,inactive
4,CCN(CC)C(=S)SSC(=S)N(CC)CC,inactive
5,Cn1c(=O)c2[nH]cnc2n(C)c1=O,inactive
6,c1ccc2ncccc2c1,inactive
7,NNC(=O)c1ccncc1,inactive
8,O=C(O)c1cccc(C(=O)O)c1,inactive
9,C[C@@H](Oc1ccc(CNC(=O)c2cccnc2Oc2ccc3c(c2)OCO3)c(F)c1)C(=O)O,inactive
10,O=S(=O)(O)c1ccc(N=Nc2c(O)ccc3cc(S(=O)(=O)O)ccc23)cc1,inactive
11,Nc1ccn([C@@H]2O[C@H](CO)[C@@H](O)[C@@H]2O)c(=O)n1,inactive
12,OCCOCCOCCO,inactive
13,CCOc1ccc2[nH]cc(C(=O)NCc3ccccc3)c(=O)c2n1,inactive
14,CC(C)CCCCCCOC(=O)C1CCCCC1C(=O)OCCCCCCC(C)C (stereo not given),inactive
15,CC(=O)c1ccccc1,inactive
16,CCCCCCCC/C=C\CCCCCCCC(=O)OC[C@@H](O)[C@H]1OC[C@H](O)[C@H]1O,inactive
17,CCOC(N)=O,inactive
18,CCCCCCCCCCCCCCO,inactive
19,OC(Cn1cncn1)(Cn1cncn1)c1ccc(F)cc1F,inactive
20,COS(C)(=O)=O,inactive
